# According to paper PMC7862700, “An all-to-all approach to the identification of sequence-specific readers for epigenetic DNA modifications on cytosine”:
# What was measured:
# Assay in all cases: DAPPL (digital affinity profiling via proximity ligation, sequencing); 10 mM Tris-HCl pH 7.5, 50 mM NaCl, 1 mM DTT, 4% glycerol, room temperature, 30 min; GST-TFs on glutathione beads, 16-mer random dsDNA library, 0.1% formaldehyde crosslink after washing; high values mean tight binding
# FEV = biological target: T1, FEV (Homo sapiens, UniProt Q99581 1-238); conditions: protein: recombinant; tags: N-terminal GST; dsDNA, one strand shown
# T1 sequence: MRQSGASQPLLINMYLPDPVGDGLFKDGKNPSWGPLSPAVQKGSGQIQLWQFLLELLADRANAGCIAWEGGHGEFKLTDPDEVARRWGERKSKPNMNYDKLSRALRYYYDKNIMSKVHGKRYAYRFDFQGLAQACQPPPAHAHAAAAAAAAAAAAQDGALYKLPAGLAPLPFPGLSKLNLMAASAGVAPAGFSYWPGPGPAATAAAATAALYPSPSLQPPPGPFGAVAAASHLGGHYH
# How it was run: (§1)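 The binding signal reported is, for every hexamer, its read frequency for a factor over its read frequency for the tag-only sample. Reads came from pools of yeast-expressed, GST-fused human transcription factors on glutathione beads, barcoded with DNA and mixed with that sample, which were incubated with 200 nmole of a random double-stranded 16-mer DNA library in Tris/NaCl/DTT/glycerol buffer at room temperature for 30 min. After washing, the pools were crosslinked with 0.1% formaldehyde, proximity-ligated with BsaI/T4 ligase for 1 h at 37 °C, PCR-amplified and sequenced on an Illumina NextSeq500.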
# ETV5 = ETV5 (Homo sapiens, UniProt P41161 1-510); conditions: protein: recombinant; tags: N-terminal GST; dsDNA, one strand shown
# How it was run: as §1
# HSF1 = HSF1 (Homo sapiens, UniProt Q00613 1-529); conditions: protein: recombinant; tags: N-terminal GST; chain copies: 3; dsDNA, one strand shown
# How it was run: as §1
# SPIC = biological target: T2, SPIC (Homo sapiens, UniProt Q8N5J4 1-248); conditions: protein: recombinant; tags: N-terminal GST; dsDNA, one strand shown
# T2 sequence: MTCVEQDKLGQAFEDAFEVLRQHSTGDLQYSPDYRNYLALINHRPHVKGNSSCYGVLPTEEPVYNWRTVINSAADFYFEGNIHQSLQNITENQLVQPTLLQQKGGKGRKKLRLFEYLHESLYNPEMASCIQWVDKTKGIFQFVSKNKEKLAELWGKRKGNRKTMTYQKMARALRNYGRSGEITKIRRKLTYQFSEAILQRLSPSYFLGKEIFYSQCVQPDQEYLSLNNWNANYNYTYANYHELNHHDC
# How it was run: as §1
# ELF4 = ELF4 (Homo sapiens, UniProt Q99607 1-663); conditions: protein: recombinant; tags: N-terminal GST; dsDNA, one strand shown
# How it was run: as §1
# ELK4 = biological target: T3, ELK4 (Homo sapiens, UniProt P28324-2 1-405); conditions: protein: recombinant; tags: N-terminal GST; dsDNA, one strand shown
# T3 sequence: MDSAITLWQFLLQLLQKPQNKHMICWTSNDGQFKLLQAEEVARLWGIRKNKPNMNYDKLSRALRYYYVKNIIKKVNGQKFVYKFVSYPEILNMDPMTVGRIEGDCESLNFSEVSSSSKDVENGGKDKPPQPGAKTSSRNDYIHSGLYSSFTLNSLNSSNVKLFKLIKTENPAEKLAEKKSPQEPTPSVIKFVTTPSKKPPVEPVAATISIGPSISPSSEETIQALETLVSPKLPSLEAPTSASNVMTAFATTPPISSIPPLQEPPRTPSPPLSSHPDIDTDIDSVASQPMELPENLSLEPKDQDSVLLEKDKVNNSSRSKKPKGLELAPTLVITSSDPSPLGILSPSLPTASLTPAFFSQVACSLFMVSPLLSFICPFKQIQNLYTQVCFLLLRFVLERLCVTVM
# How it was run: as §1
# ETV2 = biological target: T4, ETV2 (Homo sapiens, UniProt O00321 1-342); conditions: protein: recombinant; tags: N-terminal GST; dsDNA, one strand shown
# T4 sequence: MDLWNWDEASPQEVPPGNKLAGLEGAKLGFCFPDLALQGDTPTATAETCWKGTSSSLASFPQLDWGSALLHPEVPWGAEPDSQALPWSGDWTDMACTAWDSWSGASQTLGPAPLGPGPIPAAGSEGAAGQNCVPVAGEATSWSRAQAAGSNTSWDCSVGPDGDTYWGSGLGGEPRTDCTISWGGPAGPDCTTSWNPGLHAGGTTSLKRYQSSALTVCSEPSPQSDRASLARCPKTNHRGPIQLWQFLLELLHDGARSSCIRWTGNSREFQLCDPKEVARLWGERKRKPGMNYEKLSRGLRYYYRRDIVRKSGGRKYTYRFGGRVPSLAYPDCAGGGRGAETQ
# How it was run: as §1
# ELF3 = biological target: T5, ELF3 (Homo sapiens, UniProt P78545 1-371); conditions: protein: recombinant; tags: N-terminal GST; dsDNA, one strand shown
# T5 sequence: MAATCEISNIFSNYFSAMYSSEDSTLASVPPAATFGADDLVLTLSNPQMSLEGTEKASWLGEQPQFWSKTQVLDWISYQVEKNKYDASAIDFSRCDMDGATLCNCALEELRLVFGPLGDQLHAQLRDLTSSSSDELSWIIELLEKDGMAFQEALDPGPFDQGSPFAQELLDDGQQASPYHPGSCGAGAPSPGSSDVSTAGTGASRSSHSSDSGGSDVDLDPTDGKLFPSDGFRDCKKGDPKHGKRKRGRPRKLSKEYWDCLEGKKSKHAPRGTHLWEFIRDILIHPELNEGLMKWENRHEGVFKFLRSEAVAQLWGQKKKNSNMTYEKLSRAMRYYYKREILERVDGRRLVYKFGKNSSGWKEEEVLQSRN
# How it was run: as §1
# CRX = CRX (Homo sapiens, UniProt O43186 1-299); conditions: protein: recombinant; tags: N-terminal GST; dsDNA, one strand shown
# How it was run: as §1
# ETV1 = ETV1 (Homo sapiens, UniProt P50549 1-477); conditions: protein: recombinant; tags: N-terminal GST; dsDNA, one strand shown
# How it was run: as §1
# ERF = biological target: T6, ERF (Homo sapiens, UniProt P50548 1-548); conditions: protein: recombinant; tags: N-terminal GST; dsDNA, one strand shown
# T6 sequence: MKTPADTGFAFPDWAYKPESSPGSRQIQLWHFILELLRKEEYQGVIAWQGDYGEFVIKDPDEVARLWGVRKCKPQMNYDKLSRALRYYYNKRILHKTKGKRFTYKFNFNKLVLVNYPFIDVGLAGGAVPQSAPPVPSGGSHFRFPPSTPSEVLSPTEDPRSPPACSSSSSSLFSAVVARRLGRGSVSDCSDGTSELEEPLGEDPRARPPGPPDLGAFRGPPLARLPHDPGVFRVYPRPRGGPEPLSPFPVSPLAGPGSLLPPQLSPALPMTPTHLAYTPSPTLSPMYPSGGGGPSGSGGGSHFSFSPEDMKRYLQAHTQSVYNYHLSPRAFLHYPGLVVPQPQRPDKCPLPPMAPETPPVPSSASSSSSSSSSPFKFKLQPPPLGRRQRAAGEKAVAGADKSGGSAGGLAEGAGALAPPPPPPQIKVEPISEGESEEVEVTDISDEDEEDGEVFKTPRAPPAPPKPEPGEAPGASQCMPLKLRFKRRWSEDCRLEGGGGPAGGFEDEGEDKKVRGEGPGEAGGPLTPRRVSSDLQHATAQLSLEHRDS
# How it was run: as §1
# ETV3L = biological target: T7, ETV3L (Homo sapiens, UniProt Q6ZN32 1-361); conditions: protein: recombinant; tags: N-terminal GST; dsDNA, one strand shown
# T7 sequence: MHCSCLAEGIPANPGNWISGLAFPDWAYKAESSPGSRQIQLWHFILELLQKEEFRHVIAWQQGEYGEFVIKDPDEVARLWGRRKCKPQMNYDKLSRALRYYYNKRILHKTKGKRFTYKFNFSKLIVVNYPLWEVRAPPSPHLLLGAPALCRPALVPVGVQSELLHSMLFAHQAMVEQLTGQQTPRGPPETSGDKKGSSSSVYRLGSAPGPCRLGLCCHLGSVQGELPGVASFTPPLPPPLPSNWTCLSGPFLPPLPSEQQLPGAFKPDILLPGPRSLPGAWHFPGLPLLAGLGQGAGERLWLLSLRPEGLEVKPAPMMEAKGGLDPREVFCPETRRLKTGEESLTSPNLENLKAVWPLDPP
# How it was run: as §1
# ETS2 = biological target: T8, ETS2 (Homo sapiens, UniProt P15036 1-469); conditions: protein: recombinant; tags: N-terminal GST; dsDNA, one strand shown
# T8 sequence: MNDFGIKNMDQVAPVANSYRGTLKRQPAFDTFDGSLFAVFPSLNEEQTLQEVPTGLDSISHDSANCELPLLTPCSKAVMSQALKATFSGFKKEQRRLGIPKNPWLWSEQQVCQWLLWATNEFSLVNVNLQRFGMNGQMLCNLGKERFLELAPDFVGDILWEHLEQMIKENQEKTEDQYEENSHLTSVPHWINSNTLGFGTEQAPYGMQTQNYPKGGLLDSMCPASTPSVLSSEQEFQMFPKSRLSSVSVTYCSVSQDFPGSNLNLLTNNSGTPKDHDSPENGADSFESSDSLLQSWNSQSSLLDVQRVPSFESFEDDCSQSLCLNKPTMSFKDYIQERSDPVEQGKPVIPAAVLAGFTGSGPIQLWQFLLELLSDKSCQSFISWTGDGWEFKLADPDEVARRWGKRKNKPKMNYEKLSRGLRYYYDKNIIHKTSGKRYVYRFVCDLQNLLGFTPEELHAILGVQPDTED
# How it was run: as §1
# SPDEF = biological target: T9, SPDEF (Homo sapiens, UniProt O95238 1-335); conditions: protein: recombinant; tags: N-terminal GST; dsDNA, one strand shown
# T9 sequence: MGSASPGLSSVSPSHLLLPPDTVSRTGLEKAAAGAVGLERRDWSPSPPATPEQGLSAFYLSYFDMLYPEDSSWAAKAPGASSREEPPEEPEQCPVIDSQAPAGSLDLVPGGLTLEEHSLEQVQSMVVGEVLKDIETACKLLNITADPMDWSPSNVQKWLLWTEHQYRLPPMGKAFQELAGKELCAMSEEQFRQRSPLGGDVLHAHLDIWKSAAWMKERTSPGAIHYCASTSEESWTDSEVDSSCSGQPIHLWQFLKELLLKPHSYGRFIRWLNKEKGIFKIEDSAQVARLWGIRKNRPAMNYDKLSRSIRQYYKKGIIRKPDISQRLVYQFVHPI
# How it was run: as §1
# ETV7 = biological target: T10, ETV7 (Homo sapiens, UniProt Q9Y603 1-341); conditions: protein: recombinant; tags: N-terminal GST; dsDNA, one strand shown
# T10 sequence: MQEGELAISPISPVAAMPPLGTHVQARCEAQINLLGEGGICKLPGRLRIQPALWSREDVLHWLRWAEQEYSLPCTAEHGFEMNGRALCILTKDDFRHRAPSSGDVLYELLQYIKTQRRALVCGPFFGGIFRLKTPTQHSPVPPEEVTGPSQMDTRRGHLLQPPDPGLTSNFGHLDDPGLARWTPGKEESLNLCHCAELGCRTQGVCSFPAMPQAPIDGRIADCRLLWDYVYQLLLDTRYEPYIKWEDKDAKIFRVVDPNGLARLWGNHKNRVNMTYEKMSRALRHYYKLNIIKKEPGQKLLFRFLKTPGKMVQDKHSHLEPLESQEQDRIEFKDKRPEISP
# How it was run: as §1
# ELF5 = biological target: T11, ELF5 (Homo sapiens, UniProt Q9UKW6-2 1-255); conditions: protein: recombinant; tags: N-terminal GST; dsDNA, one strand shown
# T11 sequence: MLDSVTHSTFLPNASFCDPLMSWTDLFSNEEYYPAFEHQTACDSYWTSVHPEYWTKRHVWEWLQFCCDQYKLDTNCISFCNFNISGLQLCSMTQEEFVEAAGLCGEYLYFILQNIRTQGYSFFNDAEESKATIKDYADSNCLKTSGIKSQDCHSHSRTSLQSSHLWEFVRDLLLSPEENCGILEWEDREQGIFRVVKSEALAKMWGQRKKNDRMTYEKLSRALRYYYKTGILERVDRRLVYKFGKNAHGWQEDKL
# How it was run: as §1
# ETV3 = biological target: T12, ETV3 (Homo sapiens, UniProt P41162-2 1-143); conditions: protein: recombinant; tags: N-terminal GST; dsDNA, one strand shown
# T12 sequence: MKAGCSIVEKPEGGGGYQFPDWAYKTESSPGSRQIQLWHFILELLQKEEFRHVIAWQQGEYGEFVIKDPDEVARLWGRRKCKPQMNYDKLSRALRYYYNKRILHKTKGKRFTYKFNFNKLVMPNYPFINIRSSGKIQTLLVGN
# How it was run: as §1
# ETV6 = ETV6 (Homo sapiens, UniProt P41212 1-452); conditions: protein: recombinant; tags: N-terminal GST; dsDNA, one strand shown
# How it was run: as §1
# Sequence of HSF1 (Q00613 whole entry): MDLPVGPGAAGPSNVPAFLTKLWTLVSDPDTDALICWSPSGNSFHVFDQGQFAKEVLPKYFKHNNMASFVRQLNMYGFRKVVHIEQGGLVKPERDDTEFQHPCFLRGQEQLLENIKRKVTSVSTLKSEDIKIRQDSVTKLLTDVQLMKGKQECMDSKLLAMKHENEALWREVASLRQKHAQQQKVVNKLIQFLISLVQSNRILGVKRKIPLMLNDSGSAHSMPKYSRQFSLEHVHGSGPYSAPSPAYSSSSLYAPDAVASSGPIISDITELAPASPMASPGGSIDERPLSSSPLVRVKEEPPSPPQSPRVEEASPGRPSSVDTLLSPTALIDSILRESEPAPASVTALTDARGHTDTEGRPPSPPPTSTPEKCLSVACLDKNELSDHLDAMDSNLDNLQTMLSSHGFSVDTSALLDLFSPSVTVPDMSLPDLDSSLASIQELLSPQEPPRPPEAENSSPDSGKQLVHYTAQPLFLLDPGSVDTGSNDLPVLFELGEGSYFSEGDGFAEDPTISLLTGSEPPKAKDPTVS
# Sequence of CRX (O43186 whole entry): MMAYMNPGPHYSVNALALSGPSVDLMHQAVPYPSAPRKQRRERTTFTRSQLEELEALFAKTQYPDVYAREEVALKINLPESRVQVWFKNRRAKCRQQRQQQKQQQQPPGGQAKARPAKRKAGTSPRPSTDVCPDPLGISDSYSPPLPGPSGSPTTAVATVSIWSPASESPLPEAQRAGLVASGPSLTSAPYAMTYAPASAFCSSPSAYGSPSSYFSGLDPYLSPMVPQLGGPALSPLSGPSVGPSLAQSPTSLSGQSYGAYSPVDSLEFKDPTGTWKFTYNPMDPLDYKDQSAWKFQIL
# Sequence of ELF4 (Q99607 whole entry): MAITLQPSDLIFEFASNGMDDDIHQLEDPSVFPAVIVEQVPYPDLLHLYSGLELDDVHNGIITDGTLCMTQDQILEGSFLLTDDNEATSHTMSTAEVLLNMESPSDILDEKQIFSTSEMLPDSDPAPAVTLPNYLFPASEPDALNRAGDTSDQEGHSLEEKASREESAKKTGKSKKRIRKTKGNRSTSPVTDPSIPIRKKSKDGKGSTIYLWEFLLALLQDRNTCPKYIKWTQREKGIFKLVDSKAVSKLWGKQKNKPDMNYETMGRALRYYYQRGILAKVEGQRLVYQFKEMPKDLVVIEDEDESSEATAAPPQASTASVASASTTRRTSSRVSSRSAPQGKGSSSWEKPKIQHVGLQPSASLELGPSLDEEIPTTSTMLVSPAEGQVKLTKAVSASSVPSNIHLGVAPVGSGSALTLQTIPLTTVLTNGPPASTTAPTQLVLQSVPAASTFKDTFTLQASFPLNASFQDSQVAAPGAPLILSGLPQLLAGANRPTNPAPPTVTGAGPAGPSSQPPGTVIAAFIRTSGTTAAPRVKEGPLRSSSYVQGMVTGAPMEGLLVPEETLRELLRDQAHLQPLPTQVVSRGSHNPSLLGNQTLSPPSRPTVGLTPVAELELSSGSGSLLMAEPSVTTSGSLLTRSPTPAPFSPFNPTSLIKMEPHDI
# Sequence of ETV1 (P50549 whole entry): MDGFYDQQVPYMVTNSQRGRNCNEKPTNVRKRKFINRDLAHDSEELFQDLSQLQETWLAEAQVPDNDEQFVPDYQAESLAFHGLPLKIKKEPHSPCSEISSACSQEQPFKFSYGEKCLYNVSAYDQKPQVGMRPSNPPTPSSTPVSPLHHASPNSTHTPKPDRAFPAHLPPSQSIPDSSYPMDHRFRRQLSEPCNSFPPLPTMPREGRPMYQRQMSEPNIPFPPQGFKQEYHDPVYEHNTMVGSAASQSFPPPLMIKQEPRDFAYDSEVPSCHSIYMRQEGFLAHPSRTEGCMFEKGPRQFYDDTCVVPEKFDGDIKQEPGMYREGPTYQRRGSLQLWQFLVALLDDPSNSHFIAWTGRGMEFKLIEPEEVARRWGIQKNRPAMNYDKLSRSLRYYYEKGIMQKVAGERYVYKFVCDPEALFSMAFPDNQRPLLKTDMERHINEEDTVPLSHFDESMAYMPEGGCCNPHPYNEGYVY
# Sequence of ETV5 (P41161 whole entry): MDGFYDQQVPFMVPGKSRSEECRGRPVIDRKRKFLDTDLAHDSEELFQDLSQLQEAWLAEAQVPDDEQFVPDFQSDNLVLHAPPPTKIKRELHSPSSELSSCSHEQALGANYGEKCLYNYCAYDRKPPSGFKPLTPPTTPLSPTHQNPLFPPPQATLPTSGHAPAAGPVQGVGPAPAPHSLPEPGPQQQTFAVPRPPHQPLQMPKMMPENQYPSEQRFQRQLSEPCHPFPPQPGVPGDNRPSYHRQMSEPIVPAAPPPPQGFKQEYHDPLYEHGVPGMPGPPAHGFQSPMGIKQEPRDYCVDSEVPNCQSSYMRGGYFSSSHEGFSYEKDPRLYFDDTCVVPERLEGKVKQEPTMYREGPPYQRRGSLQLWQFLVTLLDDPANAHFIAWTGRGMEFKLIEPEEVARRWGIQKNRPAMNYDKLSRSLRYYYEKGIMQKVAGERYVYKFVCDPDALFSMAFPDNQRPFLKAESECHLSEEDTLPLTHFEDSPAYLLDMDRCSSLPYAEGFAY
# Sequence of ETV6 (P41212 whole entry): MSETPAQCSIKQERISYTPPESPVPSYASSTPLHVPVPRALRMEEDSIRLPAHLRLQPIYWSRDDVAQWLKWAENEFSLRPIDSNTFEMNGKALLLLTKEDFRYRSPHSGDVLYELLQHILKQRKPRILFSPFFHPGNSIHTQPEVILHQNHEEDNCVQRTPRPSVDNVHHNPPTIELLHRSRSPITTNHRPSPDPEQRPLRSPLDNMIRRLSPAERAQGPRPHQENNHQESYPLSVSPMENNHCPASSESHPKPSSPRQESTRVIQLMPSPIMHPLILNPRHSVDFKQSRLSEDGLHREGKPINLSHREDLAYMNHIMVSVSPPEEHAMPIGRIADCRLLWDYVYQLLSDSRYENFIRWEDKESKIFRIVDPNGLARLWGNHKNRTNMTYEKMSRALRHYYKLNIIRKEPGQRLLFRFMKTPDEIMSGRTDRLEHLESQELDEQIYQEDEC
sequence,measurement,setting,value
ATAAAA,binding signal,FEV,"1.15 fold enrichment (6-mer frequency, TF over GST control)"
same,binding signal,ETV5,"1.12 fold enrichment (6-mer frequency, TF over GST control)"
same,binding signal,HSF1,"1.31 fold enrichment (6-mer frequency, TF over GST control)"
same,binding signal,SPIC,"1.02 fold enrichment (6-mer frequency, TF over GST control)"
same,binding signal,ELF4,"1.2 fold enrichment (6-mer frequency, TF over GST control)"
same,binding signal,ELK4,"1.17 fold enrichment (6-mer frequency, TF over GST control)"
same,binding signal,ETV2,"1.2 fold enrichment (6-mer frequency, TF over GST control)"
same,binding signal,ELF3,"1.2 fold enrichment (6-mer frequency, TF over GST control)"
same,binding signal,CRX,"1.43 fold enrichment (6-mer frequency, TF over GST control)"
same,binding signal,ETV1,"1.16 fold enrichment (6-mer frequency, TF over GST control)"
same,binding signal,ERF,"1.13 fold enrichment (6-mer frequency, TF over GST control)"
same,binding signal,ETV3L,"1.15 fold enrichment (6-mer frequency, TF over GST control)"
same,binding signal,ETS2,"1.17 fold enrichment (6-mer frequency, TF over GST control)"
same,binding signal,SPDEF,"1.12 fold enrichment (6-mer frequency, TF over GST control)"
same,binding signal,ETV7,"1.1 fold enrichment (6-mer frequency, TF over GST control)"
same,binding signal,ELF5,"1.11 fold enrichment (6-mer frequency, TF over GST control)"
same,binding signal,ETV3,"1.15 fold enrichment (6-mer frequency, TF over GST control)"
same,binding signal,ETV6,"1.16 fold enrichment (6-mer frequency, TF over GST control)"
